# Measurements published in PubChem BioAssay (NCI).
# The panel holds about 79,000 compounds, 15% with a hit somewhere; the sample as a whole holds those more often. A number with no mark means an inactive call. Active and inactive are the calls of the source. No stated cut-off is given here; in the data, active means growth inhibition above about 70%; inactive means the rest.
# Key:
# [1] = NCI Yeast Anticancer Drug Screen. Data for the rad52 strain (AID 147);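 further: 0% = growth of vehicle-treated control cultures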; settings: S. cerevisiae rad52 mutant growth inhibition, active compounds read high
# Outline: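 Yeast strain carrying a DNA damage repair alteration was exposed to test compounds. Growth inhibition was measured relative to vehicle-treated controls.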
# [2] = NCI Yeast Anticancer Drug Screen. Data for the rad50EPP+ strain (AID 151);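 further: 0% = growth of vehicle-treated control cultures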; settings: S. cerevisiae rad50 mutant strain, active compounds read high
# Outline: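 Yeast strain carrying rad50 alteration (rad50EPP+) exposed to compounds; growth inhibition measured relative to vehicle-treated controls.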
# [3] = NCI Yeast Anticancer Drug Screen. Data for the mgt1 strain (AID 153); settings: S. cerevisiae mgt1 mutant growth inhibition, active compounds read high
# Outline: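 Yeast mgt1 strain (DNA repair/cell-cycle alteration panel) exposed to compounds; growth inhibition measured relative to vehicle-treated controls.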
# [4] = NCI Yeast Anticancer Drug Screen. Data for the rad50 strain (AID 155);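 further: 0% = growth of vehicle-only cultures of the same strain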; settings: S. cerevisiae rad50 strain growth inhibition, active compounds read high
# Outline: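 Readout: growth inhibition relative to vehicle-treated cultures. Compound exposure was carried out in a genetically defined yeast strain deficient in DNA damage repair.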
# [5] = NCI Yeast Anticancer Drug Screen. Data for the mec2-1 strain (AID 157); settings: S. cerevisiae mec2-1 strain, active compounds read high
# Outline: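 mec2-1 yeast strain, carrying an alteration in DNA damage repair or cell cycle control, was exposed to compounds; growth inhibition was measured relative to vehicle-treated controls.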
# [6] = NCI Yeast Anticancer Drug Screen. Data for the rad14 strain (AID 159);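 further: 0% = growth of vehicle-treated control cultures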; settings: S. cerevisiae rad14 strain growth inhibition, active compounds read high
# Outline: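 Growth inhibition vs vehicle controls; genetically altered yeast strain (DNA damage repair defect) treated with test compounds.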
# [7] = NCI Yeast Anticancer Drug Screen. Data for the sgs1 mgt1 strain (AID 161);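 further: 0% = growth of cultures given vehicle only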; settings: S. cerevisiae sgs1 mgt1 strain, active compounds read high
# Outline: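 Percent growth inhibition was derived by comparing compound-exposed mutant yeast with vehicle-exposed cultures. The strain carries alterations in DNA damage repair.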
# [8] = NCI Yeast Anticancer Drug Screen. Data for the CLN2oe strain (AID 163);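 further: 0% = growth of vehicle-only control cultures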; settings: S. cerevisiae CLN2oe strain, active compounds read high
# Outline: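 Yeast cells carrying a defined cell-cycle control alteration were exposed to test compounds. Growth inhibition was scored against vehicle-treated control cultures.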
# [9] = NCI Yeast Anticancer Drug Screen. Data for the cln2 rad14 strain (AID 165);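 further: 0% = growth equal to vehicle treated cultures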; settings: S. cerevisiae cln2 rad14 strain, active compounds read high
# Outline: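 Yeast carrying cln2 and rad14 alterations (cell cycle control and DNA damage repair) were exposed to compounds. Growth inhibition was measured against vehicle-treated controls.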
# [10] = NCI Yeast Anticancer Drug Screen. Data for the bub3 strain (AID 167); settings: S. cerevisiae bub3 mutant strain, active compounds read high
# Outline: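 Readout: yeast growth inhibition, expressed relative to vehicle-only wells. The test organism is a mutant strain from a panel with lesions in DNA repair or checkpoint genes.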
# [11] = NCI Yeast Anticancer Drug Screen. Data for the wt2 strain (AID 169);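 further: 0% = growth of vehicle-treated yeast cultures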; settings: S. cerevisiae wt2 strain growth inhibition, active compounds read high
# Outline: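 Yeast cells were exposed to test compounds, and growth inhibition was measured relative to vehicle-treated controls.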
# [12] = NCI Yeast Anticancer Drug Screen. Data for the sgs1 strain (AID 173);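 further: 0% = growth of vehicle-only control cultures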; settings: S. cerevisiae sgs1 mutant, active compounds read high
# Outline: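 Yeast mutant strains carrying defined defects in DNA damage repair or cell cycle control were exposed to test compounds. Growth inhibition was scored against vehicle-treated controls.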
# [13] = NCI Yeast Anticancer Drug Screen. Data for the mlh1 rad18 strain (AID 175); settings: S. cerevisiae mlh1 rad18 strain growth inhibition, active compounds read high
# Outline: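 Growth inhibition of the yeast strain was measured after compound exposure and expressed relative to vehicle-treated controls. The strain carries defined defects in DNA damage repair.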
# [14] = NCI Yeast Anticancer Drug Screen. Data for the rad18 strain (AID 177); settings: S. cerevisiae rad18 mutant growth inhibition, active compounds read high
# Outline: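 Yeast carrying a defined DNA damage repair alteration were exposed to compounds. Growth inhibition was expressed relative to vehicle-treated controls.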
# [15] = NCI Yeast Anticancer Drug Screen. Data for the wt1 strain (AID 149);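 further: 0% = growth of vehicle-treated wt1 cultures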; settings: S. cerevisiae wt1 strain (SPY 50644) growth inhibition, active compounds read high
# Outline: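 Growth inhibition read against vehicle controls after compound exposure of the wt1 yeast strain.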
# [16] = NCI Yeast Anticancer Drug Screen. Data for the mlh1 strain (AID 171);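 further: 0% = growth of vehicle-treated control cultures of the same strain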; settings: S. cerevisiae mlh1 strain growth inhibition, active compounds read high
# Outline: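 Yeast carrying a defined genetic alteration in DNA damage repair or cell cycle control were exposed to test compounds. Growth inhibition was measured relative to vehicle-treated controls.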
# [17] = at 5.0 µM (retest, dose inferred, filed as 0.5)
# [18] = at 50.0 µM (retest, dose inferred, filed as 5.0)
structure (smiles),measurement,setting,value
COC(=O)C1(C)CCc2c(ccc3ccccc23)C1=O (stereo unspecified),growth inhibition,[1]; at 1.2 µM,-1%
same,growth inhibition,[1]; at 3.7 µM,4%
same,growth inhibition,[1]; at 11.0 µM,12%
same,growth inhibition,[1]; at 33.0 µM,4%
same,growth inhibition,[1]; at 100.0 µM,44%
same,growth inhibition,[2]; at 1.2 µM,-1%
same,growth inhibition,[2]; at 3.7 µM,13%
same,growth inhibition,[2]; at 11.0 µM,28%
same,growth inhibition,[2]; at 33.0 µM,23%
same,growth inhibition,[2]; at 100.0 µM,49%
same,growth inhibition,[3]; at 1.2 µM,-1%
same,growth inhibition,[3]; at 3.7 µM,0%
same,growth inhibition,[3]; at 11.0 µM,-1%
same,growth inhibition,[3]; at 33.0 µM,-2%
same,growth inhibition,[3]; at 100.0 µM,30%
same,growth inhibition,[4]; at 1.2 µM,-1%
same,growth inhibition,[4]; at 3.7 µM,6%
same,growth inhibition,[4]; [17],-13%
same,growth inhibition,[4]; at 11.0 µM,13%
same,growth inhibition,[4]; at 33.0 µM,-87%
same,growth inhibition,[4]; [18],29%
same,growth inhibition,[4]; at 50.0 µM,39.9%
same,growth inhibition,[4]; at 100.0 µM,42%
same,growth inhibition,[5]; at 1.2 µM,1%
same,growth inhibition,[5]; at 3.7 µM,-1%
same,growth inhibition,[5]; [17],-14%
same,growth inhibition,[5]; at 11.0 µM,-2%
same,growth inhibition,[5]; at 33.0 µM,0%
same,growth inhibition,[5]; [18],-17%
same,growth inhibition,[5]; at 50.0 µM,27.1%
same,growth inhibition,[5]; at 100.0 µM,13%
same,growth inhibition,[6]; at 1.2 µM,-1%
same,growth inhibition,[6]; at 3.7 µM,4%
same,growth inhibition,[6]; at 11.0 µM,12%
same,growth inhibition,[6]; at 33.0 µM,14%
same,growth inhibition,[6]; at 100.0 µM,19%
same,growth inhibition,[7]; [17],-5%
same,growth inhibition,[7]; [18],47%
same,growth inhibition,[7]; at 50.0 µM,64.3%
same,growth inhibition,[8]; at 1.2 µM,-4%
same,growth inhibition,[8]; at 3.7 µM,4%
same,growth inhibition,[8]; at 11.0 µM,6%
same,growth inhibition,[8]; at 33.0 µM,11%
same,growth inhibition,[8]; at 100.0 µM,15%
same,growth inhibition,[9]; [17],-10%
same,growth inhibition,[9]; [18],12%
same,growth inhibition,[9]; at 50.0 µM,1.75%
same,growth inhibition,[10]; at 1.2 µM,37%
same,growth inhibition,[10]; at 3.7 µM,49%
same,growth inhibition,[10]; [17],40%
same,growth inhibition,[10]; at 11.0 µM,57%
same,growth inhibition,[10]; at 33.0 µM,65%
same,growth inhibition,[10]; [18],78% (active)
same,growth inhibition,[10]; at 50.0 µM,81% (active)
same,growth inhibition,[10]; at 100.0 µM,75% (active)
same,growth inhibition,[11]; at 1.2 µM,-5%
same,growth inhibition,[11]; at 3.7 µM,-2%
same,growth inhibition,[11]; at 11.0 µM,9%
same,growth inhibition,[11]; at 33.0 µM,-5%
same,growth inhibition,[11]; at 100.0 µM,80% (active)
same,growth inhibition,[12]; at 1.2 µM,-14%
same,growth inhibition,[12]; at 3.7 µM,3%
same,growth inhibition,[12]; at 11.0 µM,16%
same,growth inhibition,[12]; at 33.0 µM,34%
same,growth inhibition,[12]; at 100.0 µM,67%
same,growth inhibition,[13]; [17],-11%
same,growth inhibition,[13]; [18],57%
same,growth inhibition,[13]; at 50.0 µM,26.5%
same,growth inhibition,[14]; at 1.2 µM,-5%
same,growth inhibition,[14]; at 3.7 µM,6%
same,growth inhibition,[14]; at 11.0 µM,10%
same,growth inhibition,[14]; at 33.0 µM,7%
same,growth inhibition,[14]; at 100.0 µM,53%
Nc1ncc(-c2ccc(Br)cc2)s1,growth inhibition,[15]; at 1.2 µM,9%
same,growth inhibition,[15]; at 3.7 µM,17%
same,growth inhibition,[15]; at 11.0 µM,22%
same,growth inhibition,[15]; at 33.0 µM,92% (active)
same,growth inhibition,[15]; at 100.0 µM,98% (active)
same,growth inhibition,[3]; at 1.2 µM,1%
same,growth inhibition,[3]; at 3.7 µM,-1%
same,growth inhibition,[3]; at 11.0 µM,2%
same,growth inhibition,[3]; at 33.0 µM,95% (active)
same,growth inhibition,[3]; at 100.0 µM,98% (active)
same,growth inhibition,[4]; at 1.2 µM,7%
same,growth inhibition,[4]; at 3.7 µM,7%
same,growth inhibition,[4]; [17],51%
same,growth inhibition,[4]; at 11.0 µM,13%
same,growth inhibition,[4]; at 33.0 µM,91% (active)
same,growth inhibition,[4]; [18],51%
same,growth inhibition,[4]; at 50.0 µM,89.5% (active)
same,growth inhibition,[4]; at 100.0 µM,97% (active)
same,growth inhibition,[5]; at 1.2 µM,-22%
same,growth inhibition,[5]; at 3.7 µM,-1%
same,growth inhibition,[5]; [17],53%
same,growth inhibition,[5]; at 11.0 µM,-15%
same,growth inhibition,[5]; at 33.0 µM,92% (active)
same,growth inhibition,[5]; [18],55%
same,growth inhibition,[5]; at 50.0 µM,93% (active)
same,growth inhibition,[5]; at 100.0 µM,98% (active)
same,growth inhibition,[6]; at 1.2 µM,-25%
same,growth inhibition,[6]; at 3.7 µM,-8%
same,growth inhibition,[6]; at 11.0 µM,-1%
same,growth inhibition,[6]; at 33.0 µM,93% (active)
same,growth inhibition,[6]; at 100.0 µM,97% (active)
same,growth inhibition,[7]; [17],18%
same,growth inhibition,[7]; [18],99% (active)
same,growth inhibition,[7]; at 50.0 µM,92.7% (active)
same,growth inhibition,[8]; at 1.2 µM,21%
same,growth inhibition,[8]; at 3.7 µM,3%
same,growth inhibition,[8]; at 11.0 µM,-7%
same,growth inhibition,[8]; at 33.0 µM,90% (active)
same,growth inhibition,[8]; at 100.0 µM,97% (active)
same,growth inhibition,[9]; [17],56%
same,growth inhibition,[9]; [18],99% (active)
same,growth inhibition,[9]; at 50.0 µM,90.3% (active)
same,growth inhibition,[10]; at 1.2 µM,-8%
same,growth inhibition,[10]; at 3.7 µM,-8%
same,growth inhibition,[10]; [17],-18%
same,growth inhibition,[10]; at 11.0 µM,-11%
same,growth inhibition,[10]; at 33.0 µM,82% (active)
same,growth inhibition,[10]; [18],99% (active)
same,growth inhibition,[10]; at 50.0 µM,89.8% (active)
same,growth inhibition,[10]; at 100.0 µM,97% (active)
same,growth inhibition,[11]; at 1.2 µM,8%
same,growth inhibition,[11]; at 3.7 µM,8%
same,growth inhibition,[11]; at 11.0 µM,8%
same,growth inhibition,[11]; at 33.0 µM,93% (active)
same,growth inhibition,[11]; at 100.0 µM,98% (active)
same,growth inhibition,[16]; at 1.2 µM,-9%
same,growth inhibition,[16]; at 3.7 µM,-14%
same,growth inhibition,[16]; at 11.0 µM,-1%
same,growth inhibition,[16]; at 33.0 µM,94% (active)
same,growth inhibition,[16]; at 100.0 µM,97% (active)
same,growth inhibition,[12]; at 1.2 µM,19%
same,growth inhibition,[12]; at 3.7 µM,26%
same,growth inhibition,[12]; at 11.0 µM,34%
same,growth inhibition,[12]; at 33.0 µM,92% (active)
same,growth inhibition,[12]; at 100.0 µM,97% (active)
same,growth inhibition,[13]; [17],39%
same,growth inhibition,[13]; [18],55%
same,growth inhibition,[13]; at 50.0 µM,89.9% (active)
same,growth inhibition,[14]; at 1.2 µM,-29%
same,growth inhibition,[14]; at 3.7 µM,-30%
same,growth inhibition,[14]; at 11.0 µM,-16%
same,growth inhibition,[14]; at 33.0 µM,91% (active)
same,growth inhibition,[14]; at 100.0 µM,97% (active)
